Source: PubChem BioAssay (Tox21)
Values joined by “and” are separate entries in the source; they are usually repeats but may differ in a detail not shown here. Equal values may be shown once. Records with an inconclusive call do not appear. A call without a number means that no potency is given here. A structure can be active in one record and inactive in another. Active and inactive are the calls of the source. Unless noted, calls come from the whole dose curve; as a rule, active = well fitted curve in the direction sought with a large enough effect in the repeat runs; inconclusive = weak or mixed curves; inactive = no such curve, though single readings can be large; an effect the other way counts as inactive or inconclusive.

Assays:
[1] = Human pregnane X receptor (PXR) small molecule agonists, qHTS cell viability counter screen (AID 1346977); note: nearly all actives have a fitted effect of over 50% in size; note: potency is the fitted concentration of half-maximal effect
Method in brief: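 PXR-Luc HepG2, 2,000 cells/well, 5% charcoal-stripped FBS; 5hr settle; cpd 24hr, 37C/5% CO2; CellTiter-Fluor at 23hr, read 1hr later (fluorescence).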

[2] = Caspase-3/7 induction in HepG2 cells by small molecules, qHTS assay (AID 1346978); note: nearly all actives have a fitted effect of over 15% in size; note: potency is the fitted concentration of half-maximal effect
Method in brief: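 Caspase-3/7 induction was measured by Caspase-Glo 3/7 luminescence (30 min, room temperature) after a 17 hr compound exposure of wild-type HepG2 cells seeded at 2,000 per well and pre-incubated 5 hr.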

[3] = Caspase-3/7 induction in CHO-K1 cells by small molecules, qHTS cell viability counter screen (AID 1346979); note: nearly all actives have a fitted effect of over 35% in size; note: potency is the fitted concentration of half-maximal effect
Method in brief: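 Cells (CHO-K1, wild type) are plated at 1,500 per well and incubated 5hr. Test compounds in DMSO are then pinned in, followed by 16hr at 37C and 5% CO2. Viability is read by CellTiter-Fluor fluorescence after 1hr.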

[4] = Caspase-3/7 induction in CHO-K1 cells by small molecules, qHTS assay (AID 1346980); note: nearly all actives have a fitted effect of over 15% in size; note: potency is the fitted concentration of half-maximal effect
Method in brief: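 Luminescent Caspase-Glo 3/7 read (30min, room temperature) quantified apoptosis induction. Cells were wild-type CHO-K1, treated with compound for 17hr at 37 C and 5% CO2.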

[5] = Caspase-3/7 induction in HepG2 cells by small molecules, qHTS cell viability counter screen (AID 1346981); note: nearly all actives have a fitted effect of over 30% in size; note: potency is the fitted concentration of half-maximal effect
Method in brief: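 After a 5-hr attachment period at 37 C and 5% CO2, wild-type HepG2 cells received compounds in DMSO. Sixteen hours later CellTiter-Fluor was dispensed and the fluorescent signal quantified after a further hour.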

[6] = target: Thyrotropin-releasing hormone receptor (Homo sapiens) (UniProt P34981); test: qHTS assay to identify small molecule agonists of the thyrotropin-releasing hormone receptor (TRHR) signaling pathway (AID 1346891; calls by dose curve; note: potency is the fitted concentration of half-maximal effect; for activation: series mostly up to about 58 µM)
Sequence of Thyrotropin-releasing hormone receptor (Homo sapiens) (P34981 whole entry, looked up): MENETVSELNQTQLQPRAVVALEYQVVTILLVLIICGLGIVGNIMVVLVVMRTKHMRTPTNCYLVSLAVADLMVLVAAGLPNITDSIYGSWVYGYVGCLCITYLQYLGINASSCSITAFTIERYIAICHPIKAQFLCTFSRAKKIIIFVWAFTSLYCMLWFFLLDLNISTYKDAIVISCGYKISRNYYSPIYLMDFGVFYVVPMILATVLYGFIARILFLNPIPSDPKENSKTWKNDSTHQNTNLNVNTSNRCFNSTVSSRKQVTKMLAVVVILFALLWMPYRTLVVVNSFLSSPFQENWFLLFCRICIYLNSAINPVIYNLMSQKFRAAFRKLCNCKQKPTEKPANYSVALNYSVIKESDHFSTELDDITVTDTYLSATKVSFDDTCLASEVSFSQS
Method in brief: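 Intracellular calcium rise, read as fluorescence every second for 3 min, served as the agonist signal in dye-loaded HEK293 cells expressing TRHR; each compound ran at 15 concentrations in triplicate.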

[7] = target: Nuclear receptor subfamily 1 group I member 2 (Homo sapiens) (UniProt O75469); test: Human pregnane X receptor (PXR) small molecule agonists, qHTS assay (AID 1346982); note: nearly all actives have a fitted effect of over 35% in size; note: potency is the fitted concentration of half-maximal effect
Sequence of Nuclear receptor subfamily 1 group I member 2 (Homo sapiens) (O75469 whole entry, looked up): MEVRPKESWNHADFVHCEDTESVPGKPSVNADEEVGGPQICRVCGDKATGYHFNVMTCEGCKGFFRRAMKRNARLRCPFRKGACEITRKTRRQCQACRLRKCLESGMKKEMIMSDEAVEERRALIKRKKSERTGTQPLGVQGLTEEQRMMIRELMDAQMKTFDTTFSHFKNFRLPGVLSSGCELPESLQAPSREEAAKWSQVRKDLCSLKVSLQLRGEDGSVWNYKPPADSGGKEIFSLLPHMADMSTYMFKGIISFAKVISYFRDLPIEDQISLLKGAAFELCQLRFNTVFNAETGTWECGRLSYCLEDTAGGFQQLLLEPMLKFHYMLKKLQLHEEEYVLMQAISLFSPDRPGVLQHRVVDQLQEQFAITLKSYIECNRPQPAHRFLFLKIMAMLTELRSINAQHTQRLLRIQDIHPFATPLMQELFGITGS
Method in brief: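 Tox21 qHTS; PXR-Luc HepG2; compounds pinned from DMSO; 24 hr, 37 C; ONE-Glo luciferase detection, 30 min room temperature.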

[8] = target: Nuclear receptor subfamily 1 group I member 2 (Rattus norvegicus) (UniProt Q9R1A7); test: Rat pregnane X receptor (rPXR) activation by small molecules, qHTS assay (AID 1346983); settings: rPXR luciferase reporter cells, One-Glo luminescence, 24 h; max activation: stronger effect = higher value; note: nearly all actives have a fitted effect of over 20% in size
Sequence of Nuclear receptor subfamily 1 group I member 2 (Rattus norvegicus) (Q9R1A7 whole entry, looked up): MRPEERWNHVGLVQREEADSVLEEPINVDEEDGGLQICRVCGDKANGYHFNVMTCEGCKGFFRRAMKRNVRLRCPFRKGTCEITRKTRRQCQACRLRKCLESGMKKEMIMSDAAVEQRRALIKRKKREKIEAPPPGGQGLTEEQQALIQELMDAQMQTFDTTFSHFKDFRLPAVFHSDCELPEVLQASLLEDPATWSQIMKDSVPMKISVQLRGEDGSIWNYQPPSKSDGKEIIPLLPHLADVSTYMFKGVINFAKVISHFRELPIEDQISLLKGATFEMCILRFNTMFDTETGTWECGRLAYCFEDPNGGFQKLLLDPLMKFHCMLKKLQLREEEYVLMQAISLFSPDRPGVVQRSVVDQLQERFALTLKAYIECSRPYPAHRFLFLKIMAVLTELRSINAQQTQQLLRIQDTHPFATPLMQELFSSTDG
Method in brief: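 Luminescent readout (One-Glo luciferase, 30 min room temperature) followed 24 hr compound treatment at 37 C of rPXR cells plated 2,000 per well and preincubated 5hr; qHTS format with compounds delivered in DMSO.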

[9] = target: Nuclear receptor subfamily 1 group I member 2 (Homo sapiens) (UniProt O75469); test: CYP3A4 induction through human pregnane X receptor (PXR) by small molecules, qHTS assay (AID 1346984); note: nearly all actives have a fitted effect of over 40% in size; note: potency is the fitted concentration of half-maximal effect
Method in brief: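 Cells (DPX-2; HepG2 with PXR element plus CYP3A4-promoter luciferase) settled 5hr, then were treated 24hr at 37C. A 3hr, 3uM-final Luciferin-IPA step preceded luminescence measurement with One-Glo.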

[10] = target: Nuclear receptor subfamily 1 group I member 2 (Homo sapiens) (UniProt O75469); test: Human pregnane X receptor (PXR) activation by small molecules, qHTS assay (AID 1346985); note: nearly all actives have a fitted effect of over 40% in size
Method in brief: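 DPX-2 cells (HepG2 co-transfected with a PXR response element and a CYP3A4-promoter luciferase construct) were seeded at 2,000 per well, rested 5 hr at 37C, then exposed to DMSO-dissolved compounds for 24 hr. Activation was read as luciferase luminescence.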

SMILES: Cn1c(=O)c2c(ncn2C)n(C)c1=O
- Potency [1]: 39.8 µM (active) and inactive
- Potency [2]: inactive
- Potency [3]: 61.9 µM (active) and inactive
- Potency [4]: inactive
- Potency [5]: 61.9 µM (active) and inactive

SMILES: CC(O)(P(=O)(O)O)P(=O)(O)O
- Potency [6]: inactive
- Potency [1]: inactive
- Potency [2]: inactive
- Potency [3]: inactive
- Potency [4]: inactive
- Potency [5]: inactive
- Potency [7]: inactive
- max activation [8]: -1.65% (inactive)
- Potency [9]: inactive
- outcome [10]: inactive

SMILES: NC(=O)n1c(O)c(C(=O)c2cccs2)c2cc(Cl)ccc21
- Potency [6]: inactive
- Potency [2]: inactive
- Potency [4]: inactive
- max activation [8]: 4.95% (inactive)
- Potency [9]: 28.2 µM (active)

SMILES: CC/C(=C(\c1ccccc1)c1ccc(OCCN(C)C)cc1)c1ccccc1
- Potency [6]: 15.6 µM (active) and inactive
- Potency [1]: 25.1 µM (active) [middle of 5 runs]
- Potency [2]: 27.5 µM (active) and 54.4 µM (active) and 61.1 µM (active)
- Potency [3]: 54.4 µM (active) [middle of 4 runs]
- Potency [4]: 24.5 µM (active) and inactive
- Potency [5]: 61.1 µM (active) [middle of 4 runs]
- max activation [8]: -0.827% (inactive)

SMILES: CN(N=O)C(=O)N[C@@H]1[C@@H](O)[C@H](O)[C@@H](CO)O[C@@H]1O
- Potency [6]: inactive
- Potency [1]: inactive
- Potency [2]: inactive
- Potency [3]: inactive
- Potency [4]: inactive
- Potency [5]: inactive
- Potency [7]: inactive
- max activation [8]: -0.687% (inactive)
- Potency [9]: inactive
- outcome [10]: inactive

SMILES: CCCCCCCCCCCCCCCC[N+](C)(C)Cc1ccccc1
- Potency [6]: inactive
- Potency [2]: 70.8 µM (active) and inactive
- Potency [3]: 50.1 µM (active) and 39.3 µM (active) and 29.8 µM (active)
- Potency [4]: inactive
- Potency [5]: 62.2 µM (active)
- Potency [7]: inactive
- max activation [8]: -17.4% (inactive)
- Potency [9]: inactive
- outcome [10]: inactive

SMILES: Nc1ccc(O)c([N+](=O)[O-])c1
- Potency [6]: inactive
- Potency [2]: inactive
- Potency [3]: 47.1 µM (active)
- Potency [4]: inactive
- Potency [5]: 61.1 µM (active)
- Potency [7]: 19.3 µM (active)

SMILES: C=C1CC[C@H](O)C/C1=C\C=C1/CCC[C@]2(C)[C@@H]([C@H](C)CCCC(C)C)CC[C@@H]12
- Potency [6]: inactive
- Potency [1]: inactive
- Potency [3]: 48.1 µM (active)
- Potency [5]: inactive
- Potency [7]: 17.1 µM (active)
- max activation [8]: 1.13% (inactive)
- Potency [9]: inactive

SMILES: COc1cccc(O)c1O
- Potency [6]: inactive
- Potency [2]: inactive
- Potency [3]: 63.5 µM (active)
- Potency [4]: inactive
- Potency [7]: 25.3 µM (active)

SMILES: O=S1(=O)OC(c2ccc(O)cc2)(c2ccc(O)cc2)c2ccccc21
- Potency [6]: inactive
- Potency [1]: 24.3 µM (active) and 30.6 µM (active) and 9.44 µM (active)
- Potency [2]: inactive
- Potency [3]: 30.6 µM (active) and 13.3 µM (active)
- Potency [4]: inactive
- Potency [5]: 34.4 µM (active) and 48.6 µM (active) and 15 µM (active)
- Potency [7]: inactive
- max activation [8]: 1.08% (inactive)
- Potency [9]: inactive
- outcome [10]: inactive

SMILES: O=c1[nH]cc(F)c(=O)[nH]1
- Potency [6]: inactive
- Potency [1]: inactive
- Potency [2]: inactive
- Potency [4]: inactive
- Potency [5]: inactive
- Potency [7]: 31.8 µM (active) and 24.9 µM (active) and inactive

SMILES: CC12CCC(CC1)C(C)(C)O2
- Potency [6]: inactive
- Potency [1]: inactive
- Potency [2]: inactive
- Potency [3]: inactive
- Potency [4]: inactive
- Potency [5]: inactive
- Potency [7]: inactive
- max activation [8]: -0.857% (inactive)
- Potency [9]: inactive
- outcome [10]: inactive

SMILES: CN(C)C(=S)SC(=S)N(C)C
- Potency [6]: inactive
- Potency [1]: 7.08 µM (active) and 545 nM (active) and 2.66 µM (active)
- Potency [2]: 4.98 µM (active) and 770 nM (active) and 3.76 µM (active)
- Potency [3]: 1.4 µM (active) and 433 nM (active) and 2.11 µM (active)
- Potency [4]: inactive
- Potency [5]: 30.6 µM (active)
- Potency [7]: 1.98 µM (active) and inactive
- max activation [8]: -4.94% (inactive)
- Potency [9]: inactive
- outcome [10]: inactive

SMILES: Cc1cc(=O)oc2cc(O)ccc12
- Potency [6]: inactive
- Potency [1]: inactive
- Potency [2]: inactive
- Potency [4]: inactive
- Potency [5]: inactive
- Potency [7]: inactive
- max activation [8]: -6.81% (inactive)
- Potency [9]: inactive
- outcome [10]: inactive

SMILES: NC(CO)(CO)CO
- Potency [6]: inactive
- Potency [1]: inactive
- Potency [2]: inactive
- Potency [3]: inactive
- Potency [4]: inactive
- Potency [5]: inactive
- Potency [7]: inactive
- max activation [8]: -3.86% (inactive)
- Potency [9]: inactive
- outcome [10]: inactive

SMILES: Cc1cn([C@H]2C=C[C@@H](CO)O2)c(=O)[nH]c1=O
- Potency [1]: inactive
- Potency [2]: inactive
- Potency [3]: inactive
- Potency [4]: inactive
- Potency [5]: inactive
- Potency [7]: inactive
- max activation [8]: -2.07% (inactive)
- Potency [9]: inactive
- outcome [10]: inactive

SMILES: CC1(C)S[C@@H]2[C@H](NC(=O)[C@H](N)c3ccccc3)C(=O)N2[C@H]1C(=O)O
- Potency [1]: inactive
- Potency [2]: inactive
- Potency [3]: inactive
- Potency [4]: inactive
- Potency [5]: inactive
- Potency [7]: inactive

SMILES: CCc1nc(N)nc(N)c1-c1ccc(Cl)cc1
- Potency [1]: 49.3 µM (active)
- Potency [2]: inactive
- Potency [3]: inactive
- Potency [4]: inactive
- Potency [5]: inactive
- Potency [7]: 62.1 µM (active)

SMILES: CC(=O)Nc1c(I)c(NC(C)=O)c(I)c(C(=O)O)c1I
- Potency [1]: inactive
- Potency [2]: inactive
- Potency [3]: inactive
- Potency [4]: inactive
- Potency [5]: inactive
- Potency [7]: 24.3 µM (active) and inactive

SMILES: COc1ccc2c(c1)c(CC(=O)O)c(C)n2C(=O)c1ccc(Cl)cc1
- Potency [1]: inactive
- Potency [2]: inactive
- Potency [3]: 61.5 µM (active)
- Potency [4]: inactive
- Potency [7]: inactive

SMILES: CCN(CC)C(=O)c1cccc(C)c1
- Potency [1]: inactive
- Potency [2]: inactive
- Potency [3]: inactive
- Potency [4]: inactive
- Potency [5]: inactive
- Potency [7]: inactive
- max activation [8]: -4.83% (inactive)
- outcome [10]: inactive
